{"source": "PubChem BioAssay (Tox21)", "molecular_target": "Beta-2 adrenergic receptor (Homo sapiens) (UniProt P07550)", "sequence (P07550 whole entry, looked up)": "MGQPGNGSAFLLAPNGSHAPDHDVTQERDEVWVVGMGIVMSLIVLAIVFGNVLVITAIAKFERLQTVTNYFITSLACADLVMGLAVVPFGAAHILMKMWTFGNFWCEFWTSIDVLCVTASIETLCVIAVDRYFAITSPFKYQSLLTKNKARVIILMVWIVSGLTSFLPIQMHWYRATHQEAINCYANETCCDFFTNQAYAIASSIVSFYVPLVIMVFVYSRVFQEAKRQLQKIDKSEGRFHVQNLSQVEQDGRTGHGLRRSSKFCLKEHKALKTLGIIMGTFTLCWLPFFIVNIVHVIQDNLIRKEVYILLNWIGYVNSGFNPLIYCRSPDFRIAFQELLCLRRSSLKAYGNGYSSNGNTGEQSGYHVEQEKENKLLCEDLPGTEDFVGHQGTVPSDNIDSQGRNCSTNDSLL", "assay": "Adrenergic beta2 receptor (ADRB2) small molecule agonists, cell-based qHTS assay (AID 1963593);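 further: CHO cells stably overexpressing human ADRB2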", "method_in_brief": "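CHO cells stably over-expressing ADRB2 were plated overnight at 37C, then dosed with compounds plus a stimulation mix containing 100uM IBMX and 25uM Ro-20-1724 for 0.5hr at room temperature. cAMP was measured by HTRF competition, 1hr.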", "note": "Results filed as inconclusive are left out. A call without a number means that no potency is given here. The source made the active and inactive calls. The call rests on the fitted dose curve."}
{"smiles": "COc1ccc(C#N)cc1", "values": [{"measurement": "Potency", "result": "inactive"}]}
{"smiles": "Cc1ncc(CSSCc2cnc(C)c(O)c2CO)c(CO)c1O", "values": [{"measurement": "Potency", "result": "inactive"}]}
{"smiles": "CCC(CC)C(C)CCOC(C)=O", "note": "(configuration not stated)", "values": [{"measurement": "Potency", "result": "inactive"}]}
{"smiles": "c1ccc(CSCc2ccccc2)cc1", "values": [{"measurement": "Potency", "result": "inactive"}]}
{"smiles": "CNc1ccccc1", "values": [{"measurement": "Potency", "result": "inactive"}]}
{"smiles": "C[Si](C)=O", "values": [{"measurement": "activation", "result": "7.37% [at 8.39 µM] (inactive)"}]}
{"smiles": "CN(C)c1ccc(Cc2ccc(N(C)C)cc2)cc1", "values": [{"measurement": "Potency", "result": "inactive"}]}
{"smiles": "O=c1[nH]c(=O)c2cn[nH]c2[nH]1", "values": [{"measurement": "Potency", "result": "inactive"}]}
{"smiles": "O=C(O)Cc1ccc(CCNS(=O)(=O)c2ccc(Cl)cc2)cc1", "values": [{"measurement": "Potency", "result": "inactive"}]}
{"smiles": "CC(C)(C)OCC1CO1", "note": "(configuration not stated)", "values": [{"measurement": "Potency", "result": "inactive"}]}
{"smiles": "Cc1c(I)c(=O)n(-c2ccccc2)n1C", "values": [{"measurement": "Potency", "result": "inactive"}]}
{"smiles": "O=C(OC(=O)c1ccccc1)c1ccccc1", "values": [{"measurement": "Potency", "result": "inactive"}]}
{"smiles": "N#CC1(c2ccc(F)cc2)CCC(=O)CC1", "values": [{"measurement": "Potency", "result": "inactive"}]}
{"smiles": "CC(=O)c1cc2ccccc2s1", "values": [{"measurement": "Potency", "result": "inactive"}]}
{"smiles": "CC1=C(O)C(=O)C(C)O1", "note": "(configuration not stated)", "values": [{"measurement": "Potency", "result": "inactive"}]}
{"smiles": "O=C1CCC(=O)O1", "values": [{"measurement": "Potency", "result": "inactive"}]}
{"smiles": "CC(C)CCOCCC(C)C", "values": [{"measurement": "Potency", "result": "inactive"}]}
{"smiles": "CC(C)(c1cc(Br)c(OCC(Br)CBr)c(Br)c1)c1cc(Br)c(OCC(Br)CBr)c(Br)c1", "note": "(configuration not stated)", "values": [{"measurement": "Potency", "result": "inactive"}]}
{"smiles": "C1COC1", "values": [{"measurement": "Potency", "result": "inactive"}]}
{"smiles": "CC/C=C\\CCOC(=O)CC", "values": [{"measurement": "Potency", "result": "inactive"}]}
{"smiles": "Cc1ccc2n[nH]nc2c1", "values": [{"measurement": "Potency", "result": "inactive"}]}
{"smiles": "Cc1ccc(N=Nc2c(O)ccc3ccccc23)c(C)c1", "values": [{"measurement": "Potency", "result": "inactive"}]}
{"smiles": "NC(=O)Nc1ccc(Cl)cc1", "values": [{"measurement": "Potency", "result": "inactive"}]}
{"smiles": "O=S(=O)(O)CCCN1CCOCC1", "values": [{"measurement": "Potency", "result": "inactive"}]}
{"smiles": "Nc1cc([N+](=O)[O-])ccc1Cl", "values": [{"measurement": "Potency", "result": "inactive"}]}
{"smiles": "O=C(O)c1cccc(C(F)(F)F)c1", "values": [{"measurement": "Potency", "result": "inactive"}]}
{"smiles": "CC(C)(C)CC(C)(C)c1ccc(O)c(-n2nc3ccccc3n2)c1", "values": [{"measurement": "Potency", "result": "inactive"}]}
{"smiles": "C#CC(C)(O)CC(C)C", "note": "(configuration not stated)", "values": [{"measurement": "Potency", "result": "inactive"}]}
{"smiles": "O=c1[nH]cnc2c1ncn2[C@@H]1O[C@H](CO)[C@@H](O)[C@H]1O", "values": [{"measurement": "Potency", "result": "inactive"}]}
{"smiles": "O=C(OCCOCCO)c1ccccc1Nc1cccc(C(F)(F)F)c1", "values": [{"measurement": "Potency", "result": "inactive"}]}
{"smiles": "FC(F)(F)C(Cl)(Cl)Cl", "values": [{"measurement": "Potency", "result": "inactive"}]}
{"smiles": "CC[N+](C)(C)c1cccc(O)c1", "values": [{"measurement": "Potency", "result": "inactive"}]}
{"smiles": "COCc1ccc(COC)cc1", "values": [{"measurement": "Potency", "result": "inactive"}]}
{"smiles": "CCCCCCC(C)(C)C(=O)O", "values": [{"measurement": "Potency", "result": "inactive"}]}
{"smiles": "C=CCCCCCCCC", "values": [{"measurement": "Potency", "result": "inactive"}]}
{"smiles": "NC(=O)c1ncn([C@@H]2O[C@H](CO)[C@@H](O)[C@H]2O)c1O", "values": [{"measurement": "Potency", "result": "inactive"}]}
{"smiles": "CCC(=O)OCc1ccc(OC)cc1", "values": [{"measurement": "Potency", "result": "inactive"}]}
